The text below walks through data of PubChem BioAssay (Tox21).

SMILES strings stand for the structures. Values joined by “and” are separate entries in the source; they are usually repeats but may differ in a detail not shown here. Identical values can stand only once. Results filed as inconclusive are left out. Active and inactive are the calls of the source. Unless noted, calls follow the shape of the dose curve; as a rule, active = well fitted curve in the direction sought with a large enough effect in the repeat runs; inconclusive = weak or mixed curves; inactive = no such curve, though single readings can be large; an effect the other way counts as inactive or inconclusive.

A short description of assay [1]: qHTS assay to test for compound auto fluorescence at 535 nm (green) in HEK293 cells (AID 720680). For orientation: Quantitative high-throughput screening tests each substance at several concentrations.
The nature of assay [2]: qHTS assay to test for compound auto fluorescence at 460 nm (blue) in HEK293 cell free culture (AID 720681). A digest of the protocol: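 Compounds were added to cell-free DMEM with 10% FBS and fluorescence read directly. The blue channel used 405 nm excitation and 460 nm emission, with triamterene as the reference fluorophore.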
Assay [3] can be described thus: qHTS assay to test for compound auto fluorescence at 535 nm (green) in HEK293 cell free culture (AID 720682). A digest of the protocol: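 Steps: dispense DMEM/10% FBS into empty wells; pin in compound or DMSO; measure fluorescence at 485/535 nm. Values are fluorescein equivalents.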
The nature of assay [4]: qHTS assay to test for compound auto fluorescence at 590 nm (red) in HEK293 cell free culture (AID 720683). The gist of the method: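 Cell-free wells of DMEM with 10% FBS received compound, and intrinsic fluorescence was read at excitation/emission 540/590 nm. Values expressed as equivalence to Rose Bengal sodium.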
A short description of assay [5]: qHTS assay to test for compound auto fluorescence at 590 nm (red) in HepG2 cell free culture (AID 720684). A digest of the protocol: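 Compound was pinned into wells holding MEM with 10% FBS and no cells, and red fluorescence was read at Ex/Em 540/590 nm. Signal is expressed as auto fluorescence equivalency relative to Rose Bengal sodium.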
Assay [6] in a line: qHTS assay to test for compound auto fluorescence at 460 nm (blue) in HepG2 cell free culture (AID 720685). The gist of the method:
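Compound (23 nL) or DMSO pinned into cell-free MEM with 10% FBS; blue fluorescence read at 405/460 nm excitation/emission, expressed as auto-fluorescence equivalency to triamterene.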

A short description of assay [7]: qHTS assay to test for compound auto fluorescence at 535 nm (green) in HepG2 cell free culture (AID 720686).
Assay [8] is described as follows: qHTS assay to test for compound auto fluorescence at 460 nm (blue) in HepG2 cells (AID 720687). The gist of the method: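 HepG2 cells in MEM with 10% FBS, attached overnight at 37 C, were exposed to compound or DMSO for 1 hr at 37 C, 5% CO2. Blue fluorescence was read at 405/460 nm, with triamterene as reference fluorophore.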
The target in assay [9] is Glucocorticoid receptor (Homo sapiens) (UniProt P04150). In words: qHTS assay to identify small molecule agonists of the glucocorticoid receptor (GR) signaling pathway (AID 720691; active = well fitted activation curve with a large enough effect in the signal ratio in the repeat runs, not every such curve was filed as active; the % refers to the signal ratio). The note with it: GR-bla HeLa, beta-lactamase reporter ratio, 18 h; activation: at 62.4 µM (top of the series). The gist of the method:
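GR-bla HeLa cells carrying a GRE-driven beta-lactamase reporter, exposed to compounds for 18 h at 37 C. Reporter activation read as fluorescence after 2 h with LiveBLAzer B/G FRET substrate at room temperature.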

A short description of assay [10]: qHTS assay to identify small molecule antagonists of the glucocorticoid receptor (GR) signaling pathway - cell viability counter screen (AID 720693). Also: nearly all actives have a fitted effect of over 55% in size. Also: potency is read from the fitted curve at half-maximal effect.
The nature of assay [11]: qHTS assay for identifying genotoxic compounds that show differential cytotoxicity against isogenic chicken DT40 cell lines with known DNA damage response pathways - wild type cell line (AID 743012). Also: nearly all actives have a fitted effect of over 60% in size. Also: potency is read from the fitted curve at half-maximal effect. The gist of the method: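 Wild-type DT40 cells (300/well) exposed to compounds for 40 hours at 37 C/5% CO2. Viability read by CellTiter-Glo luminescence after 30 min at room temperature.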

Assay [12] can be described thus: qHTS assay for identifying genotoxic compounds that show differential cytotoxicity against isogenic chicken DT40 cell lines with known DNA damage response pathways - Rev3 mutant cell line (AID 743014). Also: nearly all actives have a fitted effect of over 55% in size. Also: potency is read from the fitted curve at half-maximal effect.
The nature of assay [13]: qHTS assay for identifying genotoxic compounds that show differential cytotoxicity against isogenic chicken DT40 cell lines with known DNA damage response pathways - Rad54/Ku70 mutant cell line (AID 743015). Also: nearly all actives have a fitted effect of over 60% in size. Also: potency is read from the fitted curve at half-maximal effect.
The nature of assay [14]: qHTS assay to identify small molecule antagonists of the androgen receptor (AR) signaling pathway - cell viability counter screen (AID 743033; also: nearly all actives have a fitted effect of over 45% in size; also: potency is read from the fitted curve at half-maximal effect).
Assay [15] is described as follows: qHTS assay to identify small molecule antagonists of the androgen receptor (AR) signaling pathway using the MDA cell line - cell viability counter screen (AID 743041; also: nearly all actives have a fitted effect of over 45% in size). The gist of the method: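 MDA-kb2 AR-luc cells (MMTV-luciferase, AR/GR responsive) treated with compounds plus R1881 agonist for 16 h at 37C. CellTiter-Fluor added at 15.5 h; fluorescence read after 30 min in the same wells.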

Assay [16] concerns the target Androgen receptor (Homo sapiens) (UniProt P10275). In words: qHTS assay to identify small molecule antagonists of the androgen receptor (AR) signaling pathway (AID 743035; active = well fitted inhibition curve with a large enough effect in the signal ratio in the repeat runs, not every such curve was filed as active; the % refers to the signal ratio; also: potency is read from the fitted curve at half-maximal effect). A digest of the protocol: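 HEK293 cells stably carrying UAS-beta-lactamase reporter, 2,000/well, given compounds plus R1881 agonist and incubated 16 h at 37C. LiveBLAzer B/G FRET substrate then added for 2 h at room temperature before fluorescence reading.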

Assay [17] has the same target. In words: qHTS assay to identify small molecule agonists of the androgen receptor (AR) signaling pathway (AID 743036; active = well fitted activation curve with a large enough effect in the signal ratio in the repeat runs, with a control signal flat, not every such curve was filed as active; the % refers to the signal ratio). A digest of the protocol:
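Reporter line: GeneBLAzer AR-UAS-bla-GripTite (HEK293). Steps: plate cells, 4 h rest, add compounds, 16 h at 37C, add LiveBLAzer B/G substrate, 2 h at RT, read fluorescence.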

The target is the same in assay [18]. As to the kind of experiment: qHTS assay to identify small molecule agonists of the androgen receptor (AR) signaling pathway using the MDA cell line (AID 743040; also: nearly all actives have a fitted effect of over 20% in size). The gist of the method: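 MDA-kb2 breast carcinoma cells carrying MMTV-luciferase (responsive to AR and GR), plated 5 h then treated 16 h with compounds at 37C, 0% CO2. Read-out was ONE-Glo luminescence after 30 min at room temperature.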

Assay [19] has the same target. In words: qHTS assay to identify small molecule antagonists of the androgen receptor (AR) signaling pathway using the MDA cell line (AID 743042; also: nearly all actives have a fitted effect of over 55% in size; also: potency is read from the fitted curve at half-maximal effect). The gist of the method: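 MDA-kb2 breast carcinoma cells carrying MMTV-luciferase (AR/GR responsive) were co-treated with compounds and the agonist R1881 for 16 h at 37C. Inhibition read as ONE-Glo luminescence; CellTiter-Fluor fluorescence measured in parallel for cytotoxicity.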

Chain of Androgen receptor (Homo sapiens) (P10275 whole entry, looked up): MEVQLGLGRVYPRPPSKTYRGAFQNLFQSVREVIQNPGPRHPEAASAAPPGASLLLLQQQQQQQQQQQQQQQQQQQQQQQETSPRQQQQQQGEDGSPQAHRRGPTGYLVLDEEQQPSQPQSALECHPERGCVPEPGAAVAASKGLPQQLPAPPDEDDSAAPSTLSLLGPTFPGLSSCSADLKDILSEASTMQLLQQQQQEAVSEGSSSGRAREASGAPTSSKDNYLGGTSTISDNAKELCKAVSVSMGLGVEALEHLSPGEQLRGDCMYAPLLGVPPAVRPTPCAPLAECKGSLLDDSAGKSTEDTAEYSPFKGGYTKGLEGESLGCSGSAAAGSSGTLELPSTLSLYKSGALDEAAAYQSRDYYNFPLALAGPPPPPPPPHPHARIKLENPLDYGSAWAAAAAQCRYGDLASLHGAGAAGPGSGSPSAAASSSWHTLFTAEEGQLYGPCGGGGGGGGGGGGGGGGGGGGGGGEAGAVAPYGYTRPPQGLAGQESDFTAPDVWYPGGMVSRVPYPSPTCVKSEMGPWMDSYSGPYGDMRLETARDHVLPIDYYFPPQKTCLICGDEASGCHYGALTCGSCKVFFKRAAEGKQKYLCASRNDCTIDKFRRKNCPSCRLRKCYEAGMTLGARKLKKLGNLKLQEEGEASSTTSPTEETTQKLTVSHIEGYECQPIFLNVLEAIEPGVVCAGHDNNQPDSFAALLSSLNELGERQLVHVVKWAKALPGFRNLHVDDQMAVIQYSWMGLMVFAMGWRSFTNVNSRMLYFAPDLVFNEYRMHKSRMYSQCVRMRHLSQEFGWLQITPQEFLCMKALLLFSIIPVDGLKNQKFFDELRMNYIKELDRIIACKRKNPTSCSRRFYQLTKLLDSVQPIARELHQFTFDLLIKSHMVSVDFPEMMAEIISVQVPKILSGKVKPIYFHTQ
Chain of Glucocorticoid receptor (Homo sapiens) (P04150 whole entry, looked up): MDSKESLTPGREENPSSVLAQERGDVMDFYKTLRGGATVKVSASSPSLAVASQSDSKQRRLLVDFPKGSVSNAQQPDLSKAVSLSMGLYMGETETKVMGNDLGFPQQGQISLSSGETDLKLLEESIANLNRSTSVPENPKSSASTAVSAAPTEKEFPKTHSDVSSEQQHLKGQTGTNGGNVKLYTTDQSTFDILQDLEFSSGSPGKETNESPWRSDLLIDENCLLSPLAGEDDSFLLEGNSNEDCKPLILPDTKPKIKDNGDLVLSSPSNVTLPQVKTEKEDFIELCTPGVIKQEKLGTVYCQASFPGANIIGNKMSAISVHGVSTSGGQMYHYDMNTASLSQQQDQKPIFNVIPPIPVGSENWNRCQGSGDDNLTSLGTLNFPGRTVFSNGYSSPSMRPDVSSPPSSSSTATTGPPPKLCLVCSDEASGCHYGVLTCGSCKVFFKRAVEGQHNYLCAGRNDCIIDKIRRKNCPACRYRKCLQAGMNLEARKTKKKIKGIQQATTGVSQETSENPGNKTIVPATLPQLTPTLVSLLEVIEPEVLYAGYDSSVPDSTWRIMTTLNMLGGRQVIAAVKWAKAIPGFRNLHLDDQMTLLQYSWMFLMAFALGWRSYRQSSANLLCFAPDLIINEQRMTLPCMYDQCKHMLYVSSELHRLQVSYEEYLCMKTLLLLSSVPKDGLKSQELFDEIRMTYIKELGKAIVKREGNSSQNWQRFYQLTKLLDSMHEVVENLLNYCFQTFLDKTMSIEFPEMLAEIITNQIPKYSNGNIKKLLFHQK

In the case of `O=P(O)(O)C(O)(Cn1ccnc1)P(=O)(O)O`, the result in assay [1], in [3], in assay [4] and in assay [5] was inactive. The Potency entry in assay [2], in assay [6], in [7], in assay [8], in assay [9] and in assay [10] was “inactive” throughout. The Potency entry in assay [11], in [12], in [13], in assay [14] and in assay [15] was “inactive” each time.
Turning to `C=CC1=C(C(=O)O)N2C(=O)[C@@H](NC(=O)/C(=N/OCC(=O)O)c3csc(N)n3)[C@H]2SC1` (stereo in doubt), the molecule was classed as inactive in [1], in assay [3], in assay [4] and in [5]. In addition, the Potency entry in assay [2], in assay [6], in [7], in [8], in assay [10] and in assay [11] was “inactive” each time. The Potency result in [13], in [14] and in assay [15] was “inactive” in each case.
Regarding `COC(=O)C(CN)c1c[nH]c2ccc(OC)cc12` (configuration not stated), the molecule was called inactive in [1], in assay [3], in [4] and in assay [5]. Moreover, the Potency result in assay [2], in assay [6], in [7], in assay [8], in assay [10] and in assay [11] was “inactive” each time. The Potency entry in [13], in [14] and in assay [15] was “inactive” each time.
Regarding `CN[C@H]1CC[C@@H](c2ccc(Cl)c(Cl)c2)c2ccc(S(N)(=O)=O)cc21`, the call in [1], in assay [3], in assay [4] and in [5] was inactive. The Potency entry in assay [2], in assay [6], in assay [7], in assay [8], in assay [17] and in [18] was “inactive” throughout. The Potency is 13.7 µM (active) in [12]; 13.7 µM (active) in assay [13]; 54.9 µM (active) in assay [14]; 43.6 µM (active) in assay [16]; 68.6 µM (active) in [19].
In the case of `c1ccc2occc2c1`, the molecule was called inactive in assay [1], in assay [3], in [4] and in assay [5]. Also, the Potency entry in assay [2], in assay [6], in [7], in [8] and in assay [15] was “inactive” in each case.
As for `CN1CCN(c2ccccc2/C=C2\SCCN(c3ccc(Cl)c(Cl)c3)C2=O)CC1`, the outcome in assay [1], in [3], in assay [4] and in assay [5] was inactive. Moreover, the Potency result in assay [2], in assay [6], in assay [7] and in assay [8] was “inactive” each time. Also, the Potency in assay [12] was 2.73 µM (active).
Turning to `CON=C1C[C@]2(C[C@@H]3C[C@@H](C/C=C(\C)C[C@@H](C)/C=C/C=C4\CO[C@@H]5[C@H](O)C(C)=C[C@@H](C(=O)O3)[C@]45O)O2)O[C@H](/C(C)=C/C(C)C)[C@H]1C`, the result in assay [1], in assay [3], in [4] and in [5] was inactive. Besides, the Potency entry in assay [2], in [6], in assay [7], in assay [8], in assay [14] and in assay [15] was “inactive” each time. The Potency result in [19] was “inactive”. For the same molecule, the Potency in assay [10] is 7.56 µM (active) and 10.7 µM (active); in assay [11], 13.3 µM (active) and 16.8 µM (active); in assay [13], 10.6 µM (active) and 13.3 µM (active); in assay [16] it was 7.56 µM (active).
As for `NC(=S)NS(=O)(=O)c1ccc(N)cc1`, the molecule was classed as inactive in [1], in assay [3], in assay [4] and in assay [5]. In addition, the Potency result in assay [2], in [6], in assay [7], in assay [8], in [10] and in [12] was “inactive” throughout. For the same molecule, the Potency result in assay [13], in assay [14] and in assay [15] was “inactive” each time.
